We go through 4 molecules from PubChem BioAssay (EPA / NIEHS).

The target in assay [1] is Bile acid receptor (Homo sapiens) (UniProt Q96RI1). The assay is described as follows: ATG_IR1_CIS: Attagene CIS-FACTORIAL HepG2 Assay for human Nuclear Receptor Subfamily 1 Group H Member 4 (NR1H4), IR1 submotif (AID 2282946). To be noted: IR1 reporter transcription, actives raise or lower the signal. In short, it runs like this:
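HepG2 cells transiently transfected with multiplexed cis-element reporter units read endogenous transcription factor activity. After 24 h compound exposure, reporter mRNA was quantified by RT-PCR, fluorescent labelling, HpaI digestion and capillary electrophoresis; bidirectional fitting versus DMSO baseline.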

Assay [2] can be described thus: ATG_GRE_CIS: Attagene CIS-FACTORIAL HepG2 Assay for human Glucocorticoid Response Elements (GRE) (AID 2282947). To be noted: HepG2 GRE cis-reporter, Attagene multiplex mRNA; actives raise or lower the signal. In short, it runs like this:
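Reporter transcripts read by RT-PCR with capillary electrophoresis fluorescence after a 24 h chemical exposure of HepG2 cells transiently transfected with multiple cis-element reporter units. Gain or loss fitted against DMSO.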

Assay [3] can be described thus: ATG_ISRE_CIS: Attagene CIS-FACTORIAL HepG2 Assay for human Interferon Regulatory Factor 1 (IRF1) binding to an Interferon-Stimulated Response Element (ISRE) (AID 2282948). The note with it: HepG2 ISRE cis-reporter (Attagene), mRNA transcription readout; actives raise or lower the signal. The gist of the method: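 Read-out: fluorescent RT-PCR products resolved by capillary electrophoresis, reporting endogenous transcription factor activity via ISRE-driven reporter mRNA in transfected HepG2 cells dosed for 24 h; gain or loss fitted relative to DMSO.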

Assay [4] can be described thus: ATG_M_32_CIS: Attagene CIS-FACTORIAL HepG2 Assay for M32 Transcription Factor (Internal Marker) (AID 2282949).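 Further: background control marker of the multiplexed CIS panel rather than a real target.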 The note with it: HepG2 Attagene cis-factorial M32 reporter, mRNA; actives raise or lower the signal. In short, it runs like this:
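HepG2 human liver cells transiently transfected with cis-promoter-driven multiple reporter transcription units, dosed 24 h. Reporter mRNA quantified by RT-PCR, FAM-labelled primer extension, HpaI digest and capillary electrophoresis; bidirectional fit versus DMSO baseline.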

Assay [5] can be described thus: ATG_M_06_CIS: Attagene CIS-FACTORIAL HepG2 Assay for M06 Transcription Factor (Internal Marker) (AID 2282950). The note with it: HepG2 Attagene CIS-FACTORIAL M06 internal marker reporter; actives raise or lower the signal. In short, it runs like this:
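Fluorescence-labelled RT-PCR products from cis-promoter reporter units, cut with HpaI and resolved by capillary electrophoresis, give the signal. Cells are human HepG2, dosed for 24 h. Serves as background control, fitted relative to DMSO.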

Assay [6] deals with Heat shock factor protein 1 (Homo sapiens) (UniProt Q00613). Kind of assay: ATG_HSE_CIS: Attagene CIS-FACTORIAL HepG2 Assay for human Heat Shock Transcription Factor 1 (HSE) (AID 2282953). The note with it: HepG2 HSE cis-reporter, Attagene RNA transcription; actives raise or lower the signal. The gist of the method: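 After a 24 h incubation with test chemical, transfected HepG2 cells were harvested for RNA; reporter transcripts were measured by RT-PCR and capillary electrophoresis. Values reflect gain or loss of signal relative to DMSO.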
Sequence of Heat shock factor protein 1 (Homo sapiens) (Q00613 whole entry, looked up): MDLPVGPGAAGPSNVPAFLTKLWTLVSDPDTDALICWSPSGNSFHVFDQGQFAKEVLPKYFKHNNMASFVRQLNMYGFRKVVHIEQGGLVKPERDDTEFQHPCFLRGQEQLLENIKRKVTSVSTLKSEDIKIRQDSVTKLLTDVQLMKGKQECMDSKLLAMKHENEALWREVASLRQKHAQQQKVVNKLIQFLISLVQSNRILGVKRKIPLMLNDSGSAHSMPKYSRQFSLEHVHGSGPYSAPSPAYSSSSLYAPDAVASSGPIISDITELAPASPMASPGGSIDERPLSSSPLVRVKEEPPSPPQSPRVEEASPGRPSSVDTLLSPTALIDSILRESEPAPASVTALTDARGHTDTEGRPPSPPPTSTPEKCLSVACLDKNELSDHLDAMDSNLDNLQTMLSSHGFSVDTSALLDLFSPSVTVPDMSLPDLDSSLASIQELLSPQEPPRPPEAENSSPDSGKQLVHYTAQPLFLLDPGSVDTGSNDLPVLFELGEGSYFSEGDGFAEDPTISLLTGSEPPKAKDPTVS

Assay [7] is described as follows: ATG_MRE_CIS: Attagene CIS-FACTORIAL HepG2 Assay for human Metal Responsive Element (MRE) (AID 2282954). The note with it: HepG2 MRE cis-reporter transcription, Attagene multiplex; actives raise or lower the signal. The gist of the method: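 Endogenous MRE-dependent transcription read as reporter mRNA in transiently transfected human HepG2 cells at 24 h. RNA reverse-transcribed, PCR-amplified, labelled and resolved by capillary electrophoresis; gain or loss relative to DMSO.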

Assay [8] is described as follows: ATG_PBREM_CIS: Attagene CIS-FACTORIAL HepG2 Assay for human Phenobarbital-responsive Enhancer Module (PBREM) (AID 2282955). To be noted: HepG2 PBREM cis-reporter, Attagene multiplexed transcription; actives raise or lower the signal. The gist of the method:
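HepG2 cells transiently transfected with multiple cis-regulated reporter transcription units; endogenous factor activity at the PBREM element measured as reporter mRNA 24 h after dosing, via RT-PCR and capillary electrophoresis of fluorescent fragments; bidirectional fitting versus DMSO.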

The target in assay [9] is Paired box protein Pax-6 (Homo sapiens) (UniProt P26367). Kind of assay: ATG_Pax6_CIS: Attagene CIS-FACTORIAL HepG2 Assay for human Paired Box 6 (PAX6) (AID 2282956). The note with it: HepG2 CIS-FACTORIAL PAX6 reporter transcription, RNA readout; actives raise or lower the signal. In short, it runs like this: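 Readout: reporter transcript fluorescence after RT-PCR and capillary electrophoresis. Cells: HepG2, transiently transfected with cis-regulated MRTUs. Exposure 24 h. Gain or loss of signal fitted bidirectionally relative to DMSO.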
Sequence of Paired box protein Pax-6 (Homo sapiens) (P26367 whole entry, looked up): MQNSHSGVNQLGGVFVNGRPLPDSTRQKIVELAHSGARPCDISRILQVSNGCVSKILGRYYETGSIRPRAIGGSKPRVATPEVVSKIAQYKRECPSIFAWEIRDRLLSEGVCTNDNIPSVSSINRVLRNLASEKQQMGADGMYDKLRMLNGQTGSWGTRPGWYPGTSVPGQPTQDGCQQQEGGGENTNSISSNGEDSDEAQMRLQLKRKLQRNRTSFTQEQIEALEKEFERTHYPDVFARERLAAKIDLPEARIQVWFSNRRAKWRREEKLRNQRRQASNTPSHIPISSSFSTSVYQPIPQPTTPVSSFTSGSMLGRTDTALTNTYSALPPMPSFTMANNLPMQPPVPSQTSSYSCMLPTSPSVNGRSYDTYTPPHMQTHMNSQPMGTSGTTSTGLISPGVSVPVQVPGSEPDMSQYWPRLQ

Assay [10] can be described thus: ATG_RORE_CIS: Attagene CIS-FACTORIAL HepG2 Assay for human RAR-related Orphan Receptor Element (RORE) (AID 2282959). To be noted: HepG2 Attagene cis-factorial RORE reporter, mRNA; actives raise or lower the signal. In short, it runs like this: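 HepG2 cells transiently transfected with multiple cis-element reporter transcription units, exposed to chemical for 24 h. Reporter mRNA quantified by RT-PCR, 6-FAM primer-extension labeling, HpaI digestion and capillary electrophoresis; bidirectional fit versus DMSO baseline.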

A short description of assay [11]: ATG_Sox_CIS: Attagene CIS-FACTORIAL HepG2 Assay for human SRY-box transcription factor (SOX) (AID 2282960). To be noted: HepG2 Attagene cis-factorial SOX reporter, mRNA; actives raise or lower the signal. The gist of the method: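 HepG2 cells transiently transfected with cis-element-driven multiple reporter transcription units, dosed 24 h; reporter mRNA measured by RT-PCR, FAM labelling, HpaI digestion and capillary electrophoresis. Bidirectional fit versus DMSO baseline.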

In assay [12] the target is Transcription factor Sp1 (Homo sapiens) (UniProt P08047). The assay is described as follows: ATG_Sp1_CIS: Attagene CIS-FACTORIAL HepG2 Assay for human Specificity Protein 1 (Sp1) (AID 2282961). The note with it: HepG2 Sp1 cis-reporter transcription, actives raise or lower the signal. The gist of the method: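 HepG2 cells transiently transfected with multiple reporter transcription units driven by cis-regulatory elements; Sp1-responsive reporter mRNA measured 24 h after dosing by RT-PCR and capillary electrophoresis fluorescence, fitted bidirectionally against DMSO baseline.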
Sequence of Transcription factor Sp1 (Homo sapiens) (P08047 whole entry, looked up): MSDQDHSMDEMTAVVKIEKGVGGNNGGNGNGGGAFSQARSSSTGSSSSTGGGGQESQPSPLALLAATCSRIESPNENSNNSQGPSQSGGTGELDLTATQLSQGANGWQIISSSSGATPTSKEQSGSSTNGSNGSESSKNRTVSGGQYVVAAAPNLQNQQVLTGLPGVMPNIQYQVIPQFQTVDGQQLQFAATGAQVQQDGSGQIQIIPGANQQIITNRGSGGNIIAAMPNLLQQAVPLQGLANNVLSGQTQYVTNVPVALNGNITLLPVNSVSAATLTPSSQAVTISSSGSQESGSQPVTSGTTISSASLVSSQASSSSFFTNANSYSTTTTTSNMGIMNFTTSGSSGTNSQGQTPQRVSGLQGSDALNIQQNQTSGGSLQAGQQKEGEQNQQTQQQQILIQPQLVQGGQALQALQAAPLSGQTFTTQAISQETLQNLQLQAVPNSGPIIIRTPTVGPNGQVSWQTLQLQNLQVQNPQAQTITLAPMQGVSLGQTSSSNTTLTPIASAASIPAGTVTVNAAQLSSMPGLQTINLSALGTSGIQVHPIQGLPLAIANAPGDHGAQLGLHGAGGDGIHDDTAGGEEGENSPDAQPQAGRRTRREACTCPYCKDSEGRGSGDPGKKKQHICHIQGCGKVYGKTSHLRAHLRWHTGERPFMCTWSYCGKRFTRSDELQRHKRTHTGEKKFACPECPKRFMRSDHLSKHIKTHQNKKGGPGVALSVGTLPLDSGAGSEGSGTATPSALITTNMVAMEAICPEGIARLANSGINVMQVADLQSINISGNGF

Assay [13] addresses Signal transducer and activator of transcription 3 (Homo sapiens) (UniProt P40763). The assay is described as follows: ATG_STAT3_CIS: Attagene CIS-FACTORIAL HepG2 Assay for human Signal Transducer and Activator of Transcription 3 (STAT3) (AID 2282963). The note with it: HepG2, Attagene cis-factorial STAT3 reporter transcription; actives raise or lower the signal. In short, it runs like this:
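Readout is reporter transcript quantified by RT-PCR and capillary electrophoresis, with 6-FAM primer extension and HpaI digestion. Total RNA is taken 24 h after dosing transiently transfected HepG2 carrying cis-regulated reporter units. Bidirectional fit against DMSO.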

Assay [14] in a line: ATG_TA_CIS: Attagene CIS-FACTORIAL HepG2 Assay for human TA Basal Promoter (AID 2282964). The note with it: HepG2 Attagene CIS-factorial TA basal promoter reporter; actives raise or lower the signal. The gist of the method:
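Multiplexed mRNA reporter assay, HepG2, 24 h. Reporter cDNA amplified, 6-FAM primer-extended, HpaI-cut, CE-sized; DMSO = negative control and baseline.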

The nature of assay [15]: ATG_TCF_b_cat_CIS: Attagene CIS-FACTORIAL HepG2 Assay for human T-Cell-Factor with beta-catenin (TCF/b-cat) (AID 2282965). To be noted: HepG2 TCF/beta-catenin cis-reporter transcription, actives raise or lower the signal. In short, it runs like this: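 Endogenous TCF/LEF activity read as reporter transcript level via RT-PCR and capillary electrophoresis fluorescence in transfected HepG2, 24 h exposure; gain or loss of signal fitted against DMSO controls.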

The target in assay [16] is Hypoxia-inducible factor 1-alpha (Homo sapiens) (UniProt Q16665). Kind of assay: ATG_HIF1a_CIS: Attagene CIS-FACTORIAL HepG2 Assay for human Hypoxia Inducible Factor 1 (HIF1A) (AID 2282951). To be noted: HepG2 Attagene cis-factorial HIF1a reporter transcription; actives raise or lower the signal. In short, it runs like this: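 HepG2 cells transiently transfected with multiplexed cis-promoter reporter units; reporter mRNA read 24 h after dosing by RT-PCR, 6-FAM primer-extension labelling, HpaI digestion and capillary electrophoresis. Bidirectional fit versus DMSO baseline.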
Sequence of Hypoxia-inducible factor 1-alpha (Homo sapiens) (Q16665 whole entry, looked up): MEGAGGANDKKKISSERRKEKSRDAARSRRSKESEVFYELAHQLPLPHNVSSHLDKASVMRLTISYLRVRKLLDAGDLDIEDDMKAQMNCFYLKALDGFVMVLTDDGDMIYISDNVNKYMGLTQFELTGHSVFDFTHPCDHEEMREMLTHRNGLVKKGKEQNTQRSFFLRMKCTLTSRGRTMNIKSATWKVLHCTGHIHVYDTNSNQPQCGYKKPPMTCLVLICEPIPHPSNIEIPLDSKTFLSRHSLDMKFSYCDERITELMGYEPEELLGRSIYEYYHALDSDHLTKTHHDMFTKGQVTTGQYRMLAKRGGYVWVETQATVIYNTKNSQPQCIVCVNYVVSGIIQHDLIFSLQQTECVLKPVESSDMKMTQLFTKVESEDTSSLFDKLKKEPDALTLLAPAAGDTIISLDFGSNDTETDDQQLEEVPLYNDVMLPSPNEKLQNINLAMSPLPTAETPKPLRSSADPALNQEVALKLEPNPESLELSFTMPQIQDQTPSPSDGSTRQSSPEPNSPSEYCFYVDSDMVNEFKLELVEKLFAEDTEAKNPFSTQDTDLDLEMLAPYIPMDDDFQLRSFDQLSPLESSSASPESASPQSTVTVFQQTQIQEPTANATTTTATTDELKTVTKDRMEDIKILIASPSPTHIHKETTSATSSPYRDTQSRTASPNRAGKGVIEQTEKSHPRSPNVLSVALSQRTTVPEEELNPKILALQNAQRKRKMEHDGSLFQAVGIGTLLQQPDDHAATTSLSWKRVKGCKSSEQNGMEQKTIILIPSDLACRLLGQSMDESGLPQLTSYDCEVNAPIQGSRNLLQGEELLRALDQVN

The target in assay [17] is Hepatocyte nuclear factor 6 (Homo sapiens) (UniProt Q9UBC0). The assay is described as follows: ATG_HNF6_CIS: Attagene CIS-FACTORIAL HepG2 Assay for human Hepatocyte Nuclear Factor 6 (HNF6) (AID 2282952). The note with it: HepG2 Attagene cis-factorial HNF6 reporter transcription; actives raise or lower the signal. In short, it runs like this: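 Readout: fluorescent reporter-transcript fragments resolved by capillary electrophoresis after RT-PCR, reflecting endogenous factor activity in transfected HepG2. Exposure 24 h. Gain or loss of signal fitted bidirectionally against DMSO.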
Sequence of Hepatocyte nuclear factor 6 (Homo sapiens) (Q9UBC0 whole entry, looked up, the tested form may be a part): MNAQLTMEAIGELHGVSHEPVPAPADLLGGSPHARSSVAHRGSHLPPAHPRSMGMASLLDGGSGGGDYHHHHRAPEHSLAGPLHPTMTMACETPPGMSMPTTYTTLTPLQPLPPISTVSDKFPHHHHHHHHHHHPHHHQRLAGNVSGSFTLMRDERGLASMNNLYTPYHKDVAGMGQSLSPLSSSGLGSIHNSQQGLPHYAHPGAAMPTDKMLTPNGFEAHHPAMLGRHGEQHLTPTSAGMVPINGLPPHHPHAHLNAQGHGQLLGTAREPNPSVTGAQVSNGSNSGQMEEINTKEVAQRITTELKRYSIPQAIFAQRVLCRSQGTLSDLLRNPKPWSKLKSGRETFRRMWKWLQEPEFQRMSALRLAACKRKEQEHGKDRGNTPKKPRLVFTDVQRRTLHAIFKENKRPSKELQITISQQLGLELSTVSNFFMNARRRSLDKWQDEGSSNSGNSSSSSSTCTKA

The nature of assay [18]: ATG_PPRE_CIS: Attagene CIS-FACTORIAL HepG2 Assay for human Peroxisome Proliferator-activated Response Element (PPRE) (AID 2282958). The note with it: HepG2 PPRE cis-element reporter, Attagene transcription factor profiling; actives raise or lower the signal. In short, it runs like this: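 HepG2 cells transiently transfected with multiplexed cis-element reporter units measure endogenous transcription factor activity. After 24 h compound exposure, reporter mRNA is quantified by RT-PCR, 6-FAM labeling, HpaI digestion and capillary electrophoresis; bidirectional fits are made against DMSO baseline.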

The nature of assay [19]: ATG_SREBP_CIS: Attagene CIS-FACTORIAL HepG2 Assay for human Sterol Regulatory Element Binding (SREBP) (AID 2282962). To be noted: HepG2 Attagene cis-factorial SREBP reporter, mRNA; actives raise or lower the signal. The gist of the method:
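Readout: fluorescent reporter-transcript peaks resolved by capillary electrophoresis after RT-PCR. Cells were human HepG2 carrying transfected cis-promoter reporter constructs, dosed for 24 h. Gain or loss of signal was fitted against DMSO controls.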

Assay [20] in a line: ATG_PXRE_CIS: Attagene CIS-FACTORIAL HepG2 Assay for human Pregnane X Receptor Element (PXRE) (AID 2282957). The note with it: HepG2 Attagene CIS-FACTORIAL PXRE reporter, mRNA; actives raise or lower the signal. In short, it runs like this:
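Read-out: fluorescence of reporter-specific RT-PCR products resolved by capillary electrophoresis, fitted bidirectionally relative to DMSO. Human HepG2 liver cells carried transfected cis-promoter reporter units and were exposed to chemicals for 24 h.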

Active and inactive are the calls of the source. How the source made its calls: active means hit-call score of the fitted dose curve at least 0.9, where 1 is the maximum; inactive means score below 0.9.

Sequence of Bile acid receptor (Homo sapiens) (Q96RI1 whole entry, looked up): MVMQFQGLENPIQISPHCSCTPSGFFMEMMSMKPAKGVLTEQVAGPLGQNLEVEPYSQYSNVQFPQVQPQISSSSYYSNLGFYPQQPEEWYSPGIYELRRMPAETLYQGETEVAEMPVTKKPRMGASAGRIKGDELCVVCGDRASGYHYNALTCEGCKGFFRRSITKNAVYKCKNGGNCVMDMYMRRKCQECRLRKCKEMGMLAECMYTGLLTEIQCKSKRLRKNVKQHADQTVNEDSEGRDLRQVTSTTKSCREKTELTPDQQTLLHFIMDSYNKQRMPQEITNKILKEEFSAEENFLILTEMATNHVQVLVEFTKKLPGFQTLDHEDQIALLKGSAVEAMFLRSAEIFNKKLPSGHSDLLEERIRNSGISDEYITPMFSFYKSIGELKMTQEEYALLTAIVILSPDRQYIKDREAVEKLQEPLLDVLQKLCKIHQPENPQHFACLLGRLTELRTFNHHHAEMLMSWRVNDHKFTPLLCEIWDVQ
Sequence of Signal transducer and activator of transcription 3 (Homo sapiens) (P40763 whole entry, looked up): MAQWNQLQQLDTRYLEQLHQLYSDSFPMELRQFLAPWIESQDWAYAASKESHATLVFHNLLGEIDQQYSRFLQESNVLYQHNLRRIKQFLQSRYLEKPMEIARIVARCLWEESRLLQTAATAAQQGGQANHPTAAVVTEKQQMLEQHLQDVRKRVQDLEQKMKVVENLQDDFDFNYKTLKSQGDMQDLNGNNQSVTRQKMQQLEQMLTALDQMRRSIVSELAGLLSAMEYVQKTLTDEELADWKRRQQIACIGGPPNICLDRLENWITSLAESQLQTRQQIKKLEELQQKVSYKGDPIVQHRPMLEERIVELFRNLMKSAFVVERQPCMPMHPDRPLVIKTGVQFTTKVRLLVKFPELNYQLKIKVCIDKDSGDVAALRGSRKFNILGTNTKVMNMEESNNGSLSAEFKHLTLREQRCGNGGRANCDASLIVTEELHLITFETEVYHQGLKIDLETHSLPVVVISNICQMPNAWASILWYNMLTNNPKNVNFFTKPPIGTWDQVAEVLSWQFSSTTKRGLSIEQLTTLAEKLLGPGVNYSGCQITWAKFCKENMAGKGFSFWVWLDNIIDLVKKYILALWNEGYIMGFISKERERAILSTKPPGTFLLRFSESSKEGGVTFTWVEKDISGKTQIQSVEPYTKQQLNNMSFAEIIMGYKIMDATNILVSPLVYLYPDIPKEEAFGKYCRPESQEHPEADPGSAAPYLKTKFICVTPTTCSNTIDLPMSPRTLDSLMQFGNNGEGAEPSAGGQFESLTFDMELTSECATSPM

Turning to `O=C1CCCCCCCCCCCCCCCO1`, the outcome in [1], in [2], in assay [3], in [4], in assay [5] and in [8] was inactive. Moreover, the molecule was called inactive in [9], in [10], in assay [11], in [12], in assay [13] and in [14]. Also, the result in assay [15] was inactive. For the same molecule, the concentration at half-maximal activity (AC50) in assay [6] was 160 µM (active); in assay [7] it was 180 µM (active).
Regarding `O=[N+]([O-])c1ccc(CO)cc1`, the outcome in assay [1], in [2], in assay [3], in assay [4], in assay [5] and in [16] was inactive. In addition, the molecule was called inactive in [17], in [6], in assay [7], in [9], in assay [18] and in assay [11]. Further, the molecule was called inactive in assay [12], in assay [19], in assay [13] and in assay [15].
Consider `Cc1ccc2oc(=O)ccc2c1`, for which the result in assay [1], in [2], in assay [3], in assay [4], in [5] and in assay [16] was inactive. The result in assay [17], in [6], in assay [7], in assay [9], in assay [20] and in [18] was inactive. For the same molecule, the outcome in assay [11], in assay [12], in assay [19] and in assay [15] was inactive.
In the case of `COC(=O)/C=C/C(C)=C\C=C\C(C)=C\C=C\C=C(C)\C=C\C=C(C)\C=C\C(=O)O`, the outcome in assay [1], in [2], in assay [3], in [4], in assay [5] and in assay [16] was inactive. The molecule was called inactive in assay [6], in assay [7], in assay [8], in assay [9], in [18] and in assay [10]. Besides, the molecule was classed as inactive in [11], in assay [12], in assay [19], in assay [14] and in [15]. The AC50 in [20] is 60.8 µM (active).
